High-throughput results (PubChem BioAssay)
ELG1 repair inh = qHTS screen for small molecules that inhibit ELG1-dependent DNA repair in human embryonic kidney (HEK293T) cells expressing luciferase-tagged ELG1 | 330,000 tested, 2.3% active | HEK293T ELG1-luciferase reporter, luminescence, 16 h; DNA damage induced by 5-fluorouridine | Potency, µM (top dose mostly 46.1 µM), most hits filed as inhibitors; further: nearly all actives have a fitted effect of over 55% in size
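DMSO vehicle served as the neutral condition. Each well held 2,000 cells given 5-fluorouridine plus compound; after 16 hr at 37 °C/5% CO2, ONE-Glo was added and luciferase measured 30 min later.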
IL-1B inflam inh = qHTS for Inhibitors of Inflammasome Signaling: IL-1-beta AlphaLISA Primary Screen; 360,000 tested, 4.7% active; AID 743279, 2014; THP-1 LPS/ATP IL-1B secretion, AlphaLISA, 16 h; stronger effect = lower value; activity change, % at 57.5 µM; in the data active means activity change below about -50%; inconclusive means mostly about -30% to -49%
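THP-1 cells pretreated 1 hr with compounds (up to 57.5 uM final), then stimulated with LPS (250 ng/mL final) plus ATP (1.25 mM final); secreted IL-1B measured by AlphaLISA after 16 hr, decreased signal indicating inhibition.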
VP16 counter = VP16 counterscreen qHTS for inhibitors of ROR gamma transcriptional activity | Potency, µM (titrated, usually from 53.6 µM), most hits filed as inhibitors | AID 2546, 2010 | Drosophila S2 Gal4-VP16 UAS-luciferase, luminescence, 20 h | 310,000 tested, 3.5% active;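 further: Gal4-VP16 expression switched on by copper sulfate through the metallothionein promoter; nearly all actives have a fitted effect of over 50% in size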
RORg inh = qHTS for inhibitors of ROR gamma transcriptional activity; 310,000 tested, 5.4% active; Nuclear receptor ROR-gamma (Mus musculus), P51450; Drosophila S2 Gal4-RORgamma UAS-luciferase reporter, 20 h; Potency, µM (titrated, usually from 53.6 µM), usual class: inhibitors; further: nearly all actives have a fitted effect of over 60% in size
Target sequence (P51450 whole entry, looked up, the tested form may be a part): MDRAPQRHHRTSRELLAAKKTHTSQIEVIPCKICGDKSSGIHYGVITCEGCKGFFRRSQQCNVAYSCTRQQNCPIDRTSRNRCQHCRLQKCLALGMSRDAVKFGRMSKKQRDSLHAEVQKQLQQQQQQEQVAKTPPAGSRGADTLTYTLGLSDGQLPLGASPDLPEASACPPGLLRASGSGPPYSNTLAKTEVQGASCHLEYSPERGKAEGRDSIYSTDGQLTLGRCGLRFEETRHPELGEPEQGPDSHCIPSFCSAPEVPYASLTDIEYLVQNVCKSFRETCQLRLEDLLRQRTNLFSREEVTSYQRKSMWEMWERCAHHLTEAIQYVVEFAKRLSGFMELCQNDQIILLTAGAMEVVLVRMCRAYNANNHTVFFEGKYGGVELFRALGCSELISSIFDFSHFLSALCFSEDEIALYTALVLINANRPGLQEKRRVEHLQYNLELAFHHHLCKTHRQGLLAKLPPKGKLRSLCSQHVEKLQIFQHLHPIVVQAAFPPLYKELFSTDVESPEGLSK
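ROR gamma transcriptional activity was tracked as Gal4-UAS luciferase output in stably transfected Drosophila Schneider cells, with compound added 1 hr before 700 uM copper sulfate induction and a 20 hr ambient-temperature incubation.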
TDP1 cell CPT = qHTS for Inhibitors of human tyrosyl-DNA phosphodiesterase 1 (TDP1): qHTS in cells in presence of CPT | chicken DT40 Tdp1-/-;hTDP1 cells + 20 nM CPT, ATP luminescence, 48 h | Potency, µM (doses to about 46.2 µM), most hits filed as inhibitors | 420,000 tested, 12% active; further: nearly all actives have a fitted effect of over 55% in size
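Chicken DT40 Tdp1-/- cells stably complemented with human TDP1 were seeded at 400 cells/well in medium containing 20 nM camptothecin, exposed to pin-transferred compounds, and grown at 37 °C for at least 48 hr. Viability was read as ATP luminescence.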
DT40 TDP1 no CPT = qHTS for Inhibitors of human tyrosyl-DNA phosphodiesterase 1 (TDP1): qHTS in cells in absence of CPT | DT40 Tdp1-/- hTDP1 cells, no CPT, ATP luminescence, 48 h | Potency, µM (titrated, usually from 46.2 µM), most hits filed as inhibitors | 420,000 tested, 15% active | AID 686978, 2013; further: nearly all actives have a fitted effect of over 55% in size
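Compound effects on proliferation are scored in DT40 Tdp1-/-;hTDP1 cells in the absence of CPT. ATP levels (CellTiter-Glo luminescence) are recorded after a ≥48 hr, 37 °C incubation.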
Numbers stand for hits; – = inactive; ? = inconclusive; · = no result shown; [ ] = remark or other dose. Only some compounds are listed: those with a hit (about 21% of all), similar ones and a draw of the others. Unless noted, the call rests on the fitted dose curve; in most records, active means well fitted curve in the direction sought with a large enough effect; inconclusive means small, poorly fitted or top-dose-only effect, or another doubt; inactive means no such curve, though single readings can be large; an effect the other way counts as inactive or inconclusive.

SMILES	ELG1 repair inh	IL-1B inflam inh	VP16 counter	RORg inh	TDP1 cell CPT	DT40 TDP1 no CPT
COc1ccc(C(=O)NC(=S)N2CCN(c3ccccc3OC)CC2)cc1OC	–	–	5.01µM	2.82µM	–	–
Cc1ccccc1CN1C(=O)c2ccccc2Sc2ccc(C(=O)NCCc3ccccc3)cc21	·	·	·	·	16µM	21µM
CCC1NC(=O)c2cc3ccccc3cc2-n2c1nc1cc(F)ccc1c2=O (configuration not stated)	·	–	·	·	–	?
Cc1cnc(CNc2cc(-c3cccc(NS(C)(=O)=O)c3)ncn2)cn1	·	·	–	–	–	–
O=C(C(=O)c1ccc(O)c(O)c1)c1ccc(O)c(O)c1	·	–	·	·	–	–
CCN(CC)CCC(c1ccc2c(c1)OCO2)c1c(OC)cc(OC)c2c(C)cc(=O)oc12 (configuration not stated)	·	·	–	–	·	·
O=C(c1ccc2c(c1)OCO2)N1CCN(S(=O)(=O)c2ccc(Br)cc2Cl)CC1	–	?	·	·	–	–
CN(C)c1ccc(N=Cc2nc(-c3ccccc3)oc2OC(=O)c2cccc(Br)c2)cc1	?	?	?	–	?	16µM
Cc1cc(C)cc(C(=O)N2CCCCC2)c1	·	–	·	·	–	–
O=C(Nc1cccc(Cl)c1)Nc1ccccc1C(=O)O	?	–	?	–	–	–
C1=C(c2ccc3c(c2)CN(Cc2cccn2-c2ncccn2)CCO3)Cc2ccccc21	·	·	·	·	?	–
CN(Cc1ccccc1)C(c1ccnc2ccccc12)c1nnnn1-c1ccc2c(c1)OCCO2 (configuration not stated)	·	–	·	·	?	?
CCn1cc(C(=O)O)c(=O)c2cc(F)c(N3CCN[C@@H](C)C3)c(F)c21	·	·	–	–	·	·
CC(=O)Nc1ccc(NC(=O)c2cccc(S(=O)(=O)N(C)C3CCCCC3)c2)cc1	?	–	·	·	?	?
Cc1ccc(CN2CC(C(=O)N(Cc3nnc(-c4ccccc4Cl)o3)C3CC3)CC2=O)cc1 (configuration not stated)	–	?	·	·	–	–
Cn1c(C(=O)N2CCCC(C(=O)NCc3cccs3)C2)cc2sccc21 (configuration not stated)	?	–	–	–	?	–
CCc1ccccc1S(=O)(=O)Cc1ccc(C(=O)NCc2cccs2)o1	?	–	–	–	18.4µM	?
CCOc1ccccc1NC(=O)Cn1nc2c3cc(F)ccc3n(Cc3cccc(C)c3)cc-2c1=O	·	·	·	·	–	?
Cc1cccc(S(=O)(=O)Nc2ccc(-c3nc4ccc(C)cc4s3)cc2)c1	?	–	–	5.62µM	?	29.1µM
CCOC(=O)N1CCN(C(=O)C[C@@H]2C[C@@]3(C(=O)OC)CCCCC=C3N(Cc3ccc(Cl)cc3Cl)C2=O)CC1	·	·	·	·	21µM	12µM
COc1ccc(-c2ocnc2C(=O)Nc2ccccc2N2CCCCC2)cc1	–	–	–	–	?	?
CCNC(=O)CC1C(=O)N(c2ccc(F)cc2)C(=O)N1Cc1ccc(OC)c(OC)c1 (configuration not stated)	·	·	·	·	–	?
O=C1NC(Cc2c[nH]c3ccccc23)C(=O)N1Cc1ccc(CN2C(=O)NC(Cc3c[nH]c4ccccc34)C2=O)cc1 (configuration not stated)	–	–	–	–	?	23µM
Cc1ccc(-n2c(SCC(=O)N/N=C/c3ccccc3C(=O)O)nnc2-c2ccccc2)cc1	–	–	–	–	–	–
COC(=O)[C@]12CCCCC=C1N(Cc1ccco1)C(=O)[C@H](CC(=O)N1CCCCC1)C2	·	–	·	·	–	–
SMILES	ELG1 repair inh	IL-1B inflam inh	VP16 counter	RORg inh	TDP1 cell CPT	DT40 TDP1 no CPT
Cn1cnnc1SCC(=O)c1ccc2c(c1)NC(=O)CO2	–	–	·	·	–	–
O=C(c1cc(-c2cccc(Cl)c2)on1)N1CCCC1	?	–	–	–	–	–
Cc1cccc2sc(NC(=O)C3CCN(S(=O)(=O)c4cc([N+](=O)[O-])ccc4Cl)CC3)nc12	?	-76	?	?	18µM	16µM
COc1ccc(-c2cc(C(=O)N3CCN(c4ncccn4)CC3)c3ccccc3n2)c(OC)c1	9.2µM	–	–	–	?	23µM
Cc1ccc(CN2CCSc3ccc(C(=O)NCC(C)c4ccccc4)cc32)cc1 (configuration not stated)	·	·	·	·	?	23.1µM
Oc1c(C(c2ccccc2F)N2CCN(Cc3ccccc3)CC2)sc2nc(-c3ccco3)nn12 (configuration not stated)	·	·	·	·	–	–
CSc1cccc(NC(=O)C2CCCN(C(=O)c3cnn(-c4ccc(F)cc4)c3-n3cccc3)C2)c1 (configuration not stated)	·	·	·	·	18µM	16µM
COc1ccc(OC(=O)/C=C/c2ccc([N+](=O)[O-])cc2)cc1	–	–	8.91µM	?	–	?
COc1cccc(CN2C(=O)C(C)N(C(=O)c3ccccc3)c3ccccc32)c1 (configuration not stated)	?	–	–	–	13µM	6.5µM
CC(=O)c1ccc(-c2ccc(C(=O)N3CCC(C(N)=O)CC3)o2)cc1	?	–	·	·	–	–
Cc1ccc2nc(C3CCN(S(=O)(=O)c4ccc5ccccc5c4)CC3)[nH]c2c1	·	-69	–	–	?	?
Cc1ccc(Nc2nnc(-c3ccc(C)c(S(=O)(=O)N4CCOCC4)c3)c3ccccc23)cc1	·	·	·	·	16µM	10µM
Cc1cc(C)cc(NC(=S)N(CCN(C)C)C(C)c2cccnc2)c1 (configuration not stated)	–	–	–[10 µM]	11.2µM	–	–
C/C(N)=C(/C#N)C(=O)CSc1nnnn1-c1ccc(C)cc1C	?	–	13µM	–	23µM	13µM
O=C(NCC1CCCO1)c1ccc(COc2ccc(Br)cc2)cc1 (configuration not stated)	–	?	?	?	29.1µM	23.1µM
CCN(CC)CCCNC(=O)c1sc2nc3n(c(=O)c2c1C)CCCCC3	·	·	·	·	–	?
COc1ccc(/C=C/C(=O)Nc2nc3n(n2)C(c2ccccc2)C=C(c2ccccc2)N3)cc1 (configuration not stated)	·	·	·	·	7.3µM	5.8µM
COc1ccc(N2CCN(Cc3cc(=O)oc4cc(C)c(Cl)cc34)CC2)cc1	–	–	–	–	?	–
CC(C)c1ccccc1-n1c(SCC(=O)c2ccc3c(c2)NC(=O)CO3)nc2ccccc2c1=O	5.2µM	–	–	2.8µM	18µM	23µM
COc1ccc(OC)c(NC(=O)CN(c2ccccc2OC)S(=O)(=O)c2ccc(C)cc2)c1	·	·	·	·	16µM	26µM
Cc1ccc(Cl)cc1NC(=O)c1oc2ccc(S(=O)(=O)N(C)C3CCCCC3)cc2c1C	·	·	·	·	20.6µM	?
CCOC(=O)C1(Cc2ccccc2C)CCCN(C(=O)CSC)C1 (configuration not stated)	·	–	·	·	?	?
Cc1ccc(C)n1-c1cc(S(=O)(=O)N2CCOCC2)ccc1N1CCCC1	–	–	–	–	21µM	26µM
CN(C)c1ccc(/C=N\Nc2ccccn2)cc1	?	–	?	?	21µM	23µM
Cn1c(CCNC(=O)c2cc(COc3ccc(F)c(F)c3)on2)nc2ccccc21	–	–	–	?	?	?
